Shown are actives, neighbours in structure and some others; about 18% of the full set was active somewhere.
HepG2 viability = kills HepG2 cells in TGF-b inhibitor counter-screen. HepG2 CAGA-GFP viability, ATP luminescence, 18 h. actives 0.76% (n = 410,000). Potency, µM (titrated, usually from 46.1 µM), hits mostly cytotoxic. AID 588856
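CellTiter-Glo luminescence gave cytotoxicity after 18 hours at 37 degrees C. The cells were HepG2 CAGA-GFP in 1% FBS DMEM, stimulated with 500 pg/mL TGF-beta after compound addition. %Activity was normalised to no-cell wells (complete cell-killing) and DMSO (no toxicity), and curves were fitted and classified.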
DT40 TDP1 CPT = growth inhibition of DT40 Tdp1-/-;hTDP1 cells with camptothecin (screen for TDP1 inhibitors) | chicken DT40 Tdp1-/-;hTDP1 cells + 20 nM CPT, ATP luminescence, 48 h | Potency, µM (doses to about 46.2 µM), most hits filed as inhibitors | actives 12% (n = 420,000); also: nearly all actives have a fitted effect of over 55% in size
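Chicken DT40 Tdp1-/- cells stably complemented with human TDP1 were seeded at 400 cells/well in medium containing 20 nM camptothecin, exposed to pin-transferred compounds, and grown at 37 °C for at least 48 hr. Viability was read as ATP luminescence.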
TDP1 block = blocks human tyrosyl-DNA phosphodiesterase 1 | actives 0.28% (n = 350,000) | Potency, µM (series often up to 130 µM), usual class: inhibitors | recombinant TDP1, AlphaScreen DNA substrate cleavage | Q9NUW8; also: nearly all actives have a fitted effect of over 40% in size
Target sequence (Q9NUW8 whole entry, looked up): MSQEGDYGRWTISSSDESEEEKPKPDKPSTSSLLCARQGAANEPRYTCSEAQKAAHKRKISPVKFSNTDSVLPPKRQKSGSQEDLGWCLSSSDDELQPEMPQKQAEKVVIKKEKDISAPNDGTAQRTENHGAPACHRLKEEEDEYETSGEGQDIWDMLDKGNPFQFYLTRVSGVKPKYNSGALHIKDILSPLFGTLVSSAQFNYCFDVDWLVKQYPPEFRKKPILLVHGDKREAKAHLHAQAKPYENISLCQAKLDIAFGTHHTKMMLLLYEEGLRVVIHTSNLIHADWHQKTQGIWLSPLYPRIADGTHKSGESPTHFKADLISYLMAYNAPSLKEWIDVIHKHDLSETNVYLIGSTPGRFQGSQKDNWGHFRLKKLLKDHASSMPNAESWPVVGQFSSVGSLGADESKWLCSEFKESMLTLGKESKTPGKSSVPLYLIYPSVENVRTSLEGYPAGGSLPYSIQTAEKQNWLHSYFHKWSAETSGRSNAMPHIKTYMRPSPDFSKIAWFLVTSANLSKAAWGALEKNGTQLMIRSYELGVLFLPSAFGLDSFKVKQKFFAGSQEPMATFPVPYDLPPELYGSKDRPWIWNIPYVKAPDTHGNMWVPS
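E. coli-derived human Tdp1, 1 nM final. Cpd preinc 15 min RT; substrate 15 nM final, 5 min RT; AS bead mix 10 ug/ml final, 10 min RT. Signal loss = tyrosine-FITC cleavage. No-enzyme wells = max signal.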
IL-1B inflam inh = inhibitors of inflammasome signaling (IL-1 beta secretion); AID 743279; activity change, % at 57.5 µM; actives 4.7% (n = 360,000); THP-1 LPS/ATP IL-1B secretion, AlphaLISA, 16 h; stronger effect = lower value; in the data active = activity change below about -50%; inconclusive = mostly about -30% to -49%
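THP-1 cells pretreated 1 hr with compounds (up to 57.5 uM final), then stimulated with LPS (250 ng/mL final) plus ATP (1.25 mM final); secreted IL-1B measured by AlphaLISA after 16 hr, decreased signal indicating inhibition.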
TGFb SMAD3 inh = inhibitors of TGF-b signaling. Potency, µM (series often up to 46.1 µM), actives largely listed as inhibitors. HepG2 CAGA-GFP TGF-b/SMAD3 reporter, GFP fluorescence, 18 h; TGF-beta stimulated, 500 pg/mL final. actives 1.2% (n = 410,000); also: nearly all actives have a fitted effect of over 65% in size
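Using HEPG2 CAGA-GFP reporter cells at 1000 cells/well, we pinned test compounds, stimulated with recombinant TGF-beta (500 pg/mL final) and measured total well GFP after 18 h.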
DT40 TDP1 no CPT = qHTS for Inhibitors of human tyrosyl-DNA phosphodiesterase 1 (TDP1): qHTS in cells in absence of CPT | DT40 Tdp1-/- hTDP1 cells, no CPT, ATP luminescence, 48 h | Potency, µM (series often up to 46.2 µM), usual class: inhibitors | actives 15% (n = 420,000) | AID 686978, 2013; also: nearly all actives have a fitted effect of over 55% in size
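Stably hTDP1-transfected Tdp1-null chicken DT40 cells were treated with library compounds minus camptothecin and grown for at least 48 hr at 37 °C, after which cellular ATP was quantified by luminescence.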
Hits are given with their value; 0 = inactive; ? = inconclusive; - = no result given; [ ] = remark or other dose. Unless noted, calls follow the shape of the dose curve; as a rule, active = well fitted curve in the direction sought with a large enough effect; inconclusive = small, poorly fitted or top-dose-only effect, or another doubt; inactive = no such curve, though single readings can be large; an effect the other way counts as inactive or inconclusive.

SMILES	HepG2 viability	DT40 TDP1 CPT	TDP1 block	IL-1B inflam inh	TGFb SMAD3 inh	DT40 TDP1 no CPT
Cc1ccn2c(NCc3ccco3)c(-c3ccccc3)nc2c1	-	?	0	-	-	11µM
CCc1noc(C)c1C(=O)NCCc1ccc(Cl)cc1	0	0	-	0	0	?
COc1ccc2c(c1)CC/C(=C/c1ccncc1)C2=O	0	16µM	0	-105	0	16µM
COC(=O)c1sc(NC(=S)NC(=O)c2ccccc2C)nc1C	0	0	0	0	0	?
COc1cccc(C2CC(=O)Nc3cc(C)c(C)cc32)c1 (configuration not stated)	0	?	-	0	0	14.6µM
COc1ccc(-c2csc(NC(C)c3nc4cc(Cl)c(Cl)cc4n3CCCO)n2)cc1 (configuration not stated)	0	?	-	0	?	15µM
C(=C\c1ccccc1)/CN1CCN(C(CCc2ccccc2)c2nnnn2C2CCCCC2)CC1 (configuration not stated)	0	?	-	0	?	?
O=C(Nc1c2c(nn1-c1ccc(F)cc1)CS(=O)(=O)C2)c1ccc(Br)o1	0	0	0	0	0	0
CCN(CC)S(=O)(=O)c1nnc(NC(=O)COc2cccc(C)c2)s1	0	0	0	-	0	0
COc1ccc(NC(=O)Cn2c(=O)oc3cc(S(=O)(=O)N4CCCC4)ccc32)cc1	0	0	-	0	0	0
CCOc1ccc(OCC)c(Nc2cc(C)nc3ncnn23)c1	0	0	0	0	0	0
COc1ccc(C(=O)C/C(=C\C(=O)c2ccc(C)cc2)c2ccccc2)cc1	0	18µM	0	0	?	23µM
COC(=O)c1ccc(C(=O)OC)c(NC(=O)c2c(-c3ccccc3)c(-c3ccccc3)nn(C)c2=O)c1	0	?	0	-	0	15µM
Cc1ccc(-c2csc(-c3ccncc3)n2)cc1	0	0	0	0	0	0
COc1ccc(-n2nc3c(N4CCC(C(=O)N5CCCCCC5)CC4)nnc(C)c3c2C)cc1	0	?	0	0	?	?
COc1ncccc1-c1nnn(-c2ccc(C)cc2)n1	0	0	0	0	0	?
COc1ccc(N2C[C@H](CSC)[C@@H](CC(=O)Nc3ccccc3)C2=O)cc1	0	0	-	0	0	?
O=c1oc2ccccc2cc1-c1csc(Nc2nc3c(F)cccc3s2)n1	0	15µM	0	0	?	16µM
O=C(O)c1c(-c2ccccc2)cnc2ccccc12	0	0	-	0	0	0
C=C(C)Cn1c(SCC(=O)Nc2cccc(Cl)c2)nc2sc3c(c2c1=O)CCCC3	0	?	-	-	0	14.6µM
O=C(c1c[nH]c(C(=O)C(Cl)(Cl)Cl)c1)c1ccc(F)cc1F	0	?	-	0	0	13µM
O=c1cc(-c2ccsc2)oc2ccc(-c3ccc4cc[nH]c4c3)cc12	0	?	0	0	0	?
CCOC(=O)c1[nH]c2ccc(F)cc2c1NC(=O)CN1CCN(C/C=C/c2ccccc2)CC1	0	?	0	-79	?	?
O=c1c2c([N+](=O)[O-])cc([N+](=O)[O-])cc2sn1-c1ccc(Br)cc1	0	10µM	0	0	0	?
O=C(O)C1(C(=O)O)CCC2(CCCCC2)CC1	0	0	-	0	0	0
SMILES	HepG2 viability	DT40 TDP1 CPT	TDP1 block	IL-1B inflam inh	TGFb SMAD3 inh	DT40 TDP1 no CPT
Cc1ccc(S(=O)(=O)CCC(=O)Nc2nnc(-c3cccs3)o2)cc1	0	?	-	-61	?	16µM
c1ccc(CNc2nc(-c3cccnc3)nc3ccccc23)cc1	0	?	-	0	0	?
CCC(C)NC(=O)c1sc2nc(C)c(C(=O)Nc3ccc(C)cc3C)c(-c3ccc(NC(C)=O)cc3)c2c1N (configuration not stated)	0	20.6µM	0[12.3 µM]	-	0	?
COC(=O)CN1C(=O)Nc2ccc(Cl)cc2C1c1ccccc1 (configuration not stated)	0	0	-	0	0	0
COc1ccccc1-n1cc(-c2ccc(C)cc2)[nH]c1=S	0	3.7µM	-	0	0	4.1µM
Cc1cc(-n2c(SCC(=O)NCCC3=CCCCC3)nc3n[nH]c(C)c3c2=N)ccc1Cl	0	16µM	0	0	?	8.2µM
CNC(=O)N(C1=NCC(C)(C)S1)c1ccc(F)c(Cl)c1	0	?	0	0	0	18.4µM
C#CC1CN(Cc2ccccc2)CC(C#C)N1C (configuration not stated)	0	0	0	0	0	0
COc1ccc([N+](=O)[O-])cc1NCC(=O)Nc1cccc(S(=O)(=O)N2CCCC2)c1	0	?	0	0	?	16.4µM
Cc1ccc(-c2nc(C(=O)NCC3CCCO3)cc3c2[nH]c2ccccc23)cc1 (configuration not stated)	0	2.3µM	-	-60	0	1.8µM
CCCNS(=O)(=O)c1cc(-c2nn3c(C)nnc3c3ccccc23)ccc1C	0	?	0	-	0	18µM
Cc1ccccc1N(CC(=O)Nc1ccc(F)cc1)S(C)(=O)=O	0	0	0	0	0	0
O=C(NC1CCCCCC1)C1CCCN(c2ncccn2)C1 (configuration not stated)	0	0	0	0	0	0
Cc1ccnc2ccc([N+](=O)[O-])cc12	0	?	-	-	?	?
COc1ccc(-c2c(-c3cccc(C)c3)oc3ccc(-c4ccc5c(c4)OCO5)cc23)cn1	0	?	-	0	?	8.2µM
CO/N=C(\C)CCN1CCCc2nc(C)c(C)cc21	-	-	0[21 µM]	-	-	-
COc1ccc(-c2nnn(CC(=O)N(CC(=O)NC3CCCC3)c3ccccc3)n2)cc1OC	0	?	0	0	?	15µM
O=C(C[n+]1cc(-c2ccccc2)n2c1CCC2)N1c2ccccc2Sc2ccccc21	0	5.17µM	0	0	0	2.59µM
COc1ccc(Nc2c(-c3cccc(OC)c3)nc3nc(C)cc(C)n23)cc1	-	?	-	0	-	20.6µM
COc1ccccc1-c1nnc(NC(=O)C(C)SC2=NCCS2)s1 (configuration not stated)	0	21µM	0	?	0	?
CN1C(=O)c2ccccc2Sc2ccc(NC(=O)Nc3ccccc3F)cc21	0	?	0	-	0	?
COCCNC(=S)N1CCC2CC1c1cc(-c3ccc4c(c3)OCO4)ccc12 (configuration not stated)	0	16µM	-	0	?	?
N#CC(CC(=O)c1ccc(Cl)cc1)c1ccccc1 (configuration not stated)	0	0	-	0	0	0
CC(C)NC(=O)C1(C)CCN1Cc1ccc(-c2ccccc2)cc1 (configuration not stated)	0	11.6µM	-	0	0	8.2µM

Assay outcomes as filed in PubChem BioAssay.
